Assay results: the supplement of paper PMC10849652
About 7,900 targets were measured; listed, in parts, are those with a hit and a random draw of the rest. About 0.6% of all pairs of compound and target were hits.

How the values were obtained:
Experiment in all cases: log2 fold change, soluble protein after heating vs DMSO (PISA); higher = thermal stabilisation; K562 cells, 10 uM, 30 min; active = over 0.2 and 3.5 SD of the protein, either way, in both replicates (recomputed)
[1] = compound: NC(=O)Nc1cc(-c2cccc(F)c2)sc1C(=O)N[C@H]1CCCNC1
Procedure, shortened: (§1)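 Soluble protein was quantified by TMTpro 16plex LC-MS/MS after channel sums were equalised. It was obtained as the supernatant after 21,000xg for 90 min from pooled aliquots of K562 cells (2×10^6 cells/mL, 10 μM compound, 30 min) heated for 3 min across 48°C-58°C and extracted in PBS with 0.5% NP-40 at 4°C. Thermal stability values are relative to control samples and come from duplicates. They are given as log2 fold changes.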

[2] = compound: NC(=O)c1cnc(N[C@@H]2CCCC[C@@H]2N)nc1Nc1cccc(-n2nccn2)c1
Procedure, shortened: as §1

[3] = compound: NC1(c2ccc(-c3nc4ccn5c(=O)[nH]nc5c4cc3-c3ccccc3)cc2)CCC1
Procedure, shortened: as §1

[4] = compound: NCC(=O)Nc1ccc(-n2nc(C(F)(F)F)cc2-c2ccc3c(ccc4ccccc43)c2)cc1
Procedure, shortened: as §1

entinostat = compound: Nc1ccccc1NC(=O)c1ccc(CNC(=O)OCc2cccnc2)cc1 [entinostat]
Procedure, shortened: as §1

vorinostat = compound: O=C(CCCCCCC(=O)Nc1ccccc1)NO [vorinostat]
Procedure, shortened: as §1

citarinostat = compound: O=C(CCCCCCNC(=O)c1cnc(N(c2ccccc2)c2ccccc2Cl)nc1)NO [citarinostat]
Procedure, shortened: as §1

silmitasertib = compound: O=C(O)c1ccc2c(c1)nc(Nc1cccc(Cl)c1)c1ccncc12 [silmitasertib]
Procedure, shortened: as §1

[5] = compound: O=C1NC(=O)C(c2cnc3ccccn23)=C1c1cn2c3c(cc(F)cc13)CN(C(=O)N1CCCCC1)CC2
Procedure, shortened: as §1

[6] = compound: c1cc(OCCN2CCCCC2)cc(-c2n[nH]c3ccc(-c4nnc[nH]4)cc23)c1
Procedure, shortened: as §1

entospletinib = compound: c1cn2cc(-c3ccc4cn[nH]c4c3)nc(Nc3ccc(N4CCOCC4)cc3)c2n1 [entospletinib]
Procedure, shortened: as §1

Measured: log2 fold change

BPHL (UniProt Q86WA6)
Sequence of UniProt Q86WA6 (Q86WA6 whole entry, looked up): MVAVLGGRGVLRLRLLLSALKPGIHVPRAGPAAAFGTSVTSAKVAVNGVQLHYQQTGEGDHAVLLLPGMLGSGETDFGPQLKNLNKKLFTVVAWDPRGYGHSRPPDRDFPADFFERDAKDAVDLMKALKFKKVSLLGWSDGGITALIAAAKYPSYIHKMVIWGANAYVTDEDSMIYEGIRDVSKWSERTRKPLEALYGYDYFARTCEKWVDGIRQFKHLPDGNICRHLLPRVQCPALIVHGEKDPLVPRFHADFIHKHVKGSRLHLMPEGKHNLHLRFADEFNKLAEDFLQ
inactive: [1] -0.014 | [2] -0.081 | [3] 0.255 | [4] -0.012 | entinostat 0.019 | vorinostat -0.04 | citarinostat -0.042 | silmitasertib -0.045 | [5] -0.06 | [6] 0.051 | entospletinib -0.01

ARMC10 (UniProt Q8N2F6)
inactive: [1] -0.039 | [2] 0.003 | [3] 0.005 | [4] 0.028 | entinostat 0.005 | vorinostat 0.056 | citarinostat 0.096 | silmitasertib 0.054 | [5] -0.039 | [6] -0.062 | entospletinib -0.001

ATP6V0A2 (UniProt Q9Y487)
Sequence of UniProt Q9Y487 (Q9Y487 whole entry, looked up): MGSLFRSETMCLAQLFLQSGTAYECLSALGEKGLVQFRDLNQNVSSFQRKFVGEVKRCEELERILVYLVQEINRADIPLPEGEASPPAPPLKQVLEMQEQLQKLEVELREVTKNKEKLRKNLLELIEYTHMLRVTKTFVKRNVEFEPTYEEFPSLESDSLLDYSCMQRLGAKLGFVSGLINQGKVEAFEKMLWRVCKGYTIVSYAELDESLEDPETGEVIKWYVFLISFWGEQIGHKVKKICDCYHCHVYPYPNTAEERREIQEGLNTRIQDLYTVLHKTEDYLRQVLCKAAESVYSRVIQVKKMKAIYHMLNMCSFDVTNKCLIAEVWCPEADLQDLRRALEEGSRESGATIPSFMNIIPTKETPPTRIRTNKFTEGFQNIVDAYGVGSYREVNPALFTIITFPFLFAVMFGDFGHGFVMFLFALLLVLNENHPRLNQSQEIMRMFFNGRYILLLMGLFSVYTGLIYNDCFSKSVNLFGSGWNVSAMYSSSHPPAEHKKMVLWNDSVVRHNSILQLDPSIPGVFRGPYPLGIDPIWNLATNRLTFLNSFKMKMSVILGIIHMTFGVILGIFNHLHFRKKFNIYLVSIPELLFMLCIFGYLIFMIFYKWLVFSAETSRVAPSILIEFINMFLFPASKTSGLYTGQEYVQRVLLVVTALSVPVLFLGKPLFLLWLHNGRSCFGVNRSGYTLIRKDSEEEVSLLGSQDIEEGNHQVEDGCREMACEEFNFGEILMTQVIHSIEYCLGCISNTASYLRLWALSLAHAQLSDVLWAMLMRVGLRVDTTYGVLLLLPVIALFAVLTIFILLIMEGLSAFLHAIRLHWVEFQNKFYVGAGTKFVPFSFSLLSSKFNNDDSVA
inactive: [1] -0.002 | [2] -0.072 | [3] -0.143 | [4] -0.024 | entinostat 0.021 | vorinostat 0 | citarinostat 0.036 | silmitasertib 0.079 | [5] 0.061 | [6] -0.043 | entospletinib 0.009

ATP2A3 isoform 2 (UniProt Q93084)
inactive: [1] -0.008 | [2] 0.007 | [3] -0.096 | [4] -0.072 | entinostat 0.035 | vorinostat -0.018 | citarinostat 0.019 | silmitasertib 0.068 | [5] -0.069 | [6] -0.05 | entospletinib -0.036

ATAD1 (UniProt Q8NBU5)
Sequence of UniProt Q8NBU5 (Q8NBU5 whole entry, looked up): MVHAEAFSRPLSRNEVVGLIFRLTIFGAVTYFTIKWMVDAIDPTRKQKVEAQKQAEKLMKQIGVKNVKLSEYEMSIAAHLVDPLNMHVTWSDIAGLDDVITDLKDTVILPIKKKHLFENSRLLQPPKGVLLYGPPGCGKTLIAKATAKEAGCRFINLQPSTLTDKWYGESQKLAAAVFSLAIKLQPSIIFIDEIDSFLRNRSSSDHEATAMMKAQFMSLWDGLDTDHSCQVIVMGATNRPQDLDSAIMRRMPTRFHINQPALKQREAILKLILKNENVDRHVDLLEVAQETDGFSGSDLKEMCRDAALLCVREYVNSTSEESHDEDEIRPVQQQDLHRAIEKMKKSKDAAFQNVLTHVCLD
inactive: [1] -0.036 | [2] -0.056 | [3] -0.015 | [4] -0.009 | entinostat 0.038 | vorinostat 0.012 | citarinostat 0.032 | silmitasertib 0.012 | [5] 0.197 | [6] -0.053 | entospletinib 0.022

AFDN isoform 5 (UniProt P55196)
Sequence of UniProt P55196 (P55196 whole entry, looked up): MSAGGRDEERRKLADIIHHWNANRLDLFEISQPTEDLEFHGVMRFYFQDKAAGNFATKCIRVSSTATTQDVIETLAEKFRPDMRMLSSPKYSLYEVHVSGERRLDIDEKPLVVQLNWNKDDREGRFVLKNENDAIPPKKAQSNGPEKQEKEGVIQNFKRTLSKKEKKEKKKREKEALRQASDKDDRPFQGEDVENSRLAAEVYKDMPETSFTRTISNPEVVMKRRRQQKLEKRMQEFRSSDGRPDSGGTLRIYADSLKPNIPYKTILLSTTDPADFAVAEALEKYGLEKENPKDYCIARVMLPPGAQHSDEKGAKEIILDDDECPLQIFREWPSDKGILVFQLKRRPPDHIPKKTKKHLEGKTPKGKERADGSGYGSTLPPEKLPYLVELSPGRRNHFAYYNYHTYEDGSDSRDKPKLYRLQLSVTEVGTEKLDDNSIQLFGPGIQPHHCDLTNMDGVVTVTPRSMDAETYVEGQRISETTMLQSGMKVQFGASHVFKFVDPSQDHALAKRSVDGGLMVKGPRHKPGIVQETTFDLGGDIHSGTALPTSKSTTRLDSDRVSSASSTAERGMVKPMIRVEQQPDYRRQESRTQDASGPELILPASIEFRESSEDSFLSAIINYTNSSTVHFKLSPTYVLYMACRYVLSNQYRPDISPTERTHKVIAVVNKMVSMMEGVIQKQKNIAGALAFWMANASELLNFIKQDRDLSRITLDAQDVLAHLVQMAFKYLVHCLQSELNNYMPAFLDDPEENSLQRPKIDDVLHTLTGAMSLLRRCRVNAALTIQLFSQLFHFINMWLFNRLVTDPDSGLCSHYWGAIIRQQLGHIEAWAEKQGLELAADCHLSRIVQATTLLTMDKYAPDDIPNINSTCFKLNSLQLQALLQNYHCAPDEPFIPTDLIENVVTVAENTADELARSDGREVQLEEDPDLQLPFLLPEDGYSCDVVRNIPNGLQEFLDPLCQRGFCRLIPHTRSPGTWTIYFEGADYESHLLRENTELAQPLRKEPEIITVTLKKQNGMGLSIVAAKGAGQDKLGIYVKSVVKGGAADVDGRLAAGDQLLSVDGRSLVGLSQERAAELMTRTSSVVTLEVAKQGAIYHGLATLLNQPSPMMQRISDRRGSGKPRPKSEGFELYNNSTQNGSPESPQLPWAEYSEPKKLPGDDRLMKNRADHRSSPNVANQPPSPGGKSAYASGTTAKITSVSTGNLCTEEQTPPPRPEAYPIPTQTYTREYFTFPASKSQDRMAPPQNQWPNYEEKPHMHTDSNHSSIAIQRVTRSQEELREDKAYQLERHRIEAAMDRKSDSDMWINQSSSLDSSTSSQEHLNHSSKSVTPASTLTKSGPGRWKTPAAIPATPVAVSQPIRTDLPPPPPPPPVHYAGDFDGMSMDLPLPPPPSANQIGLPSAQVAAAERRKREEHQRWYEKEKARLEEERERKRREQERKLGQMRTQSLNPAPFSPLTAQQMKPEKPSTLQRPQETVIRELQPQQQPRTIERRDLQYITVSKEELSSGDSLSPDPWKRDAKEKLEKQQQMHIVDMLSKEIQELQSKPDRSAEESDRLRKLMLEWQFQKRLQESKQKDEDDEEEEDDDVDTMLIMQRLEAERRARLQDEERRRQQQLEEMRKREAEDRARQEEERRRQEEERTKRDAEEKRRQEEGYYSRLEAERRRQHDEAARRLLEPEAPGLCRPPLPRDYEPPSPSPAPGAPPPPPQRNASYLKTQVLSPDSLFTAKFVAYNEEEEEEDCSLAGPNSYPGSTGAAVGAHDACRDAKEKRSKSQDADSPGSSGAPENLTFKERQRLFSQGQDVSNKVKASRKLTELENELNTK
inactive: [1] -0.154 | [2] -0.009 | [3] -0.099 | [4] -0.025 | entinostat 0.008 | vorinostat 0.019 | citarinostat 0.079 | silmitasertib -0.012 | [5] -0.052 | [6] -0.068 | entospletinib -0.041

ACSL1 (UniProt P33121)
inactive: [1] -0.058 | [2] -0.015 | [3] -0.091 | [4] -0.003 | entinostat -0.034 | vorinostat 0.004 | citarinostat 0.071 | silmitasertib 0.029 | [5] -0.038 | [6] -0.022 | entospletinib -0.006

ATP1A4 (UniProt Q13733)
Sequence of UniProt Q13733 (Q13733 whole entry, looked up): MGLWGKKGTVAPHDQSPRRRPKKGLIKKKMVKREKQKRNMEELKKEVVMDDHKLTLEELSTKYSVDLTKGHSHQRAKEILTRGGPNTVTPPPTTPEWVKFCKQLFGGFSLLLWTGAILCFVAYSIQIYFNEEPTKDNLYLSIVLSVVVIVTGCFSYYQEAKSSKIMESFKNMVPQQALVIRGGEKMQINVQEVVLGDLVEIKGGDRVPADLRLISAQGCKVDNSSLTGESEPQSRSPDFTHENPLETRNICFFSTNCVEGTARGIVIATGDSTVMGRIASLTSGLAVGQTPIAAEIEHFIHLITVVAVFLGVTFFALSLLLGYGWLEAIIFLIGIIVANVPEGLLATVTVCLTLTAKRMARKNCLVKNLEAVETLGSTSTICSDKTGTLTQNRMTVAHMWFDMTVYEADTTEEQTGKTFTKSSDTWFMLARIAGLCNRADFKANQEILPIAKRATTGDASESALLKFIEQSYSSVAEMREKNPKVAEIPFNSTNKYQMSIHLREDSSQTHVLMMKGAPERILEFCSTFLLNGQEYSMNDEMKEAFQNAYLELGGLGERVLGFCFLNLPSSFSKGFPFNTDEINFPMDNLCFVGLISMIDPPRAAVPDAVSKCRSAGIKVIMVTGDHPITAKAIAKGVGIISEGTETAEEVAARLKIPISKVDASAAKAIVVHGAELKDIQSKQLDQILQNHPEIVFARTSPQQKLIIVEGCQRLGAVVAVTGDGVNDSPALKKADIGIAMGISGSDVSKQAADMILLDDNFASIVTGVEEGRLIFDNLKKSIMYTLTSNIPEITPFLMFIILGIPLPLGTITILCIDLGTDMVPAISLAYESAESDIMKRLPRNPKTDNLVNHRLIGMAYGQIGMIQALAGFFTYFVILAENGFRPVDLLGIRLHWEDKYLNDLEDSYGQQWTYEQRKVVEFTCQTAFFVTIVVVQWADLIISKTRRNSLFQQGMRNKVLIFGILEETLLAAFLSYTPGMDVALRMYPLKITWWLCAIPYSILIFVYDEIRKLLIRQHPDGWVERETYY
inactive: [1] 0.023 | [2] 0.069 | [3] 0.059 | [4] -0.03 | entinostat -0.001 | vorinostat -0.002 | citarinostat 0.121 | silmitasertib 0.007 | [5] 0.176 | [6] -0.088 | entospletinib -0.065

ACP1 isoform 2 (UniProt P24666)
Sequence of UniProt P24666 (P24666 whole entry, looked up): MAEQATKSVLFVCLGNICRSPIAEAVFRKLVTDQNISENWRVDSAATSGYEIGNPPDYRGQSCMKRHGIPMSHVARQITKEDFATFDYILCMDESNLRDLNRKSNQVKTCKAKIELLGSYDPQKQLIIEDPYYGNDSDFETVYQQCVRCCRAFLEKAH
inactive: [1] 0.048 | [2] -0.018 | [3] -0.086 | [4] -0.041 | entinostat 0.041 | vorinostat 0.159 | citarinostat 0.005 | silmitasertib -0.005 | [5] -0.149 | [6] -0.044 | entospletinib 0.052

ADH5 (UniProt P11766)
inactive: [1] 0.024 | [2] 0.002 | [3] -0.006 | [4] 0.021 | entinostat -0.031 | vorinostat -0.013 | citarinostat 0.015 | silmitasertib -0.026 | [5] -0.03 | [6] -0.016 | entospletinib -0.025

ACADVL isoform 3 (UniProt P49748)
inactive: [1] -0.025 | [2] -0.036 | [3] -0.021 | [4] -0.032 | entinostat 0 | vorinostat -0.019 | citarinostat 0.043 | silmitasertib -0.015 | [5] -0.014 | [6] -0.028 | entospletinib 0.002

AGPAT1 (UniProt Q99943)
Sequence of UniProt Q99943 (Q99943 whole entry, looked up): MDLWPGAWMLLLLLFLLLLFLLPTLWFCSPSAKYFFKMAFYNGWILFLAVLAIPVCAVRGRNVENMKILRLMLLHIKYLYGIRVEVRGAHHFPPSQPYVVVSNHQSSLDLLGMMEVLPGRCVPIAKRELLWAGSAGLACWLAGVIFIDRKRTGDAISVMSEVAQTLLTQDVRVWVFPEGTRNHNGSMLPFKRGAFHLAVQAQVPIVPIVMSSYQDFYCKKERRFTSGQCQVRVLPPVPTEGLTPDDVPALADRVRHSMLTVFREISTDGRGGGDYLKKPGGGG
inactive: [1] 0.013 | [2] -0.022 | [3] 0.018 | [4] -0.012 | entinostat -0.033 | vorinostat -0.03 | citarinostat 0.088 | silmitasertib -0.007 | [5] -0.067 | [6] -0.002 | entospletinib -0.037

ANP32E (UniProt Q9BTT0)
inactive: [1] 0.029 | [2] -0.043 | [3] 0.014 | [4] 0.063 | entinostat 0.016 | vorinostat 0.01 | citarinostat 0.116 | silmitasertib 0.083 | [5] -0.233 | [6] -0.036 | entospletinib 0

ACSL4 (UniProt O60488)
inactive: [1] -0.087 | [2] -0.097 | [3] -0.057 | [4] -0.023 | entinostat 0.081 | vorinostat 0.029 | citarinostat 0.044 | silmitasertib 0.149 | [5] 0.003 | [6] 0.017 | entospletinib 0.009
